Source: PubChem BioAssay (National Center for Advancing Translational Sciences (NCATS))
Giardia killer – Giardia lamblia killing. Giardia lamblia trophozoite viability. activity change, % at 7.66 µM, hits read low. 340,000 tested, 0.15% active. AID 540267; in the data active = activity change below about -80%; inconclusive = between about -30% and that limit;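 also: parasites exposed to compound for two days anaerobically before the ATP read; % is scaled to controls: 0 for no effect and ±100 for the full control effect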
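Trophozoites 100 cells/well + cpd; 48 hrs, 37 deg C, anaerobic. ATPLite 1-Step added, 15-30 min RT, luminescence read (ATP-based viability).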
uPA generation – inhibitors of cell surface uPA generation. cell surface uPA generation assay, qHTS. 330,000 tested, 0.31% active. Potency, µM (top dose mostly 38.3 µM), for the others: top-dose activity change, negative = inhibition, most hits filed as inhibitors. AID 540303; active = well fitted inhibition curve with a large enough effect; inconclusive = small, poorly fitted or top-dose-only effect; inactive = no such curve, though single readings can be large or run the other way; tested in mouse RAW 264.7 cells; also: potency is read from the fitted curve at half-maximal effect; % is scaled to controls: 0 for no effect and ±100 for the full control effect; nearly all actives have a fitted effect of over 55% in size
MCF10A rerep – induces DNA re-replication in MCF 10a normal breast cells | MCF 10A DNA re-replication, Hoechst nuclear intensity, 48 h | 350,000 tested, 2.9% active | AID 624296 | Potency, µM (series often up to 46.1 µM), without a hit: at the highest dose activity, positive = re-replication, usual class: activators; also: potency is read from the fitted curve at half-maximal effect; % of control where 0% means no effect; nearly all actives have a fitted effect of over 50% in size
SW480 rereplic – inducers of DNA re-replication in SW480 colon cancer cells; SW480 DNA re-replication, Hoechst DNA content imaging, 48 h; Potency, µM (top dose mostly 46.1 µM), without a hit: at the highest dose re-replication activation, most hits filed as activators; 340,000 tested, 1.8% active; AID 624297; also: potency is read from the fitted curve at half-maximal effect; % of control where 0% means no effect; nearly all actives have a fitted effect of over 55% in size
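Cells (250 per well) received 23 nL compound or DMSO by pin tool and were kept 48 hr at 37 C, 5% CO2. Nuclei were then stained with Hoechst for 40 min and scanned for DNA content.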
Starred values were filed as active, the others as inactive; ? = inconclusive; · = no result shown; [ ] = another dose, or the depositor's remark. Sampled rows, rich in hits. Any-hit rate of the full collection: about 4.3%. Unless noted, calls follow the shape of the dose curve; as a rule, active = well fitted activation curve with a large enough effect; inconclusive = small, poorly fitted or top-dose-only effect; inactive = no such curve, though single readings can be large or run the other way.

SMILES	Giardia killer	uPA generation	MCF10A rerep	SW480 rereplic
Cc1ccc(C(=O)NC(Cc2ccccc2C(F)(F)F)C(=O)O)cc1 (configuration not stated)	9	-9%	-1%	-4%
CCN(c1ccccc1)S(=O)(=O)c1ccc(Cl)c(NC(=O)CN(C)Cc2cccc(F)c2)c1	-8	-8%	?	20%
NC(=O)OC[C@@H]1[C@H](NC(=O)/C(=N/OCC(=O)O)c2csc(N)n2)C(=O)N1S(=O)(=O)O	·	·	0%	0%
COCCn1c(C)cc(C(=O)COC(=O)/C=C/c2c(C)nn(C3CCS(=O)(=O)C3)c2Cl)c1C (configuration not stated)	3	-26%	6%	-1%
CN(C(=O)COC(=O)C1CCN(S(=O)(=O)c2c(Cl)cccc2Cl)CC1)C1CCCCC1	-2	-5%	?	3.7µM*
Clc1ccc(-c2nn3c(-c4cc(-c5ccccc5)n[nH]4)nnc3s2)cc1	2	·	·	·
CCN(CC)CCC[C@H](C)Nc1c2ccc(Cl)cc2nc2ccc(OC)cc12	·	·	13µM*	?
O=C(Nc1ccc(Cl)cn1)c1ccccc1F	?	-13%	13µM*	12µM*
C=C1C(=O)C=C[C@]2(C)C[C@@H]3OC(=O)[C@](C)(O)[C@H]3C[C@@H]12	6	?	6.5µM*	?
CCC1(c2ccccc2)C(=O)N(C(=O)OC(C)(C)C)N1C(=O)OC(C)(C)C (configuration not stated)	4	13%	-3%	-2%
Cc1cc(N2C(=O)C=CC2=O)c([N+](=O)[O-])cc1C	?	-13%	18µM*	16µM*
C=CCc1ccccc1OCC(O)CN1CCOCC1 (configuration not stated)	-16	0%	9%	12µM*
CO/N=C(\C(=O)N[C@@H]1C(=O)N2C(C(=O)[O-])=C(C[n+]3cccc4c3CCC4)CS[C@H]12)c1csc(N)n1	·	·	15%	0%
CCN(CC)c1ccc(C=Nc2ccccc2C)c(O)c1	-15	1%	2%	?
FCCCOc1ccc(-c2nccc(-c3ccc(Cl)cc3)n2)cc1	-12	9%	16%	-8%
CCOC(=O)c1sc2nc(C)nc(N3CCCCC3C)c2c1C (configuration not stated)	23	-1%	18µM*	4%
COc1cccc(CN2CC34CC(c5ccc(C(C)=O)cc5)C(CC3S2(=O)=O)O4)c1 (configuration not stated)	0	·	·	·
Cn1cc(/C=N/n2cnc3scc(-c4ccc(Cl)cc4)c3c2=O)c2ccccc21	-24	-12%	0.33µM*	0.58µM*
O=C(Nc1ccc(-n2cnnn2)cc1)c1cc(S(=O)(=O)N2CCCC2)ccc1Cl	3	-5%	5%	-4%
Cc1ccc(C)c(-c2nnc(NC(=O)Cc3ccc(F)cc3)o2)c1	-15	-16%	?	-3%
Cc1ccc(Cn2nc(C)c(NC(=O)C3CC3)c2C)cc1	6	3%	-1%	1%
O=Cc1cn(CCC(=O)O)nc1-c1cccc(Br)c1	-1	-4%	-1%	?
O=c1cc(-c2ccccc2Cl)oc2ccc([N+](=O)[O-])c(O)c12	-13	13%	0.37µM*	19%
NC(=S)N/N=C/c1ccccc1OCCSc1ccc(Cl)cc1	6	-6%	21µM*	?
Cc1nc(N2CCCCC2)c2c(C)c(C(=O)Nc3cccc(C(F)(F)F)c3)sc2n1	-22	10%	18µM*	-149%
SMILES	Giardia killer	uPA generation	MCF10A rerep	SW480 rereplic
O=C(Nc1cc([N+](=O)[O-])c2[nH]c(=O)c3ccccc3c2c1)C(F)(F)F	?	-8%	-1%	1%
COc1cc(OC)nc(-n2ncc(Br)c(Br)c2=O)n1	15	?	4.6µM*	7%
COc1ccc(-n2c(-c3ccc(Br)cc3)c[n+]3c2CCc2ccccc2-3)cc1	1	5µM*	18µM*	6%
Cc1ccc(/C=N/NC(=O)CCCOc2ccc(Cl)cc2Cl)cc1	-19	-9%	15µM*	?
Cc1ccc(NC(=O)/C=C/c2ccc(Cl)cc2)nc1	-29	-2%	-4%	13%
COC(=O)c1cc(=O)n(-c2ccc(F)cc2)c(=Nc2ccc(F)cc2)s1	-27	?	5.2µM*	?
Cn1c(-c2ccccc2)c(/C=N/NC(=O)c2ccc(O)cc2)c2ccccc21	-7	3.5µM*	6%	-8%
CCC(=O)Nc1cccc(-c2nc3ccc(C)cc3o2)c1	-5	-4%	0%	7%
COc1ccc(C(=O)Nc2ccccc2C(=O)N/N=C/c2cccc3ccccc23)cc1	-95*	-4%	6%	14%
O=C(NCc1nc2ncc(Br)cc2[nH]1)c1ccccc1	1	3%	-2%	-1%
CN(Cc1ccccc1)C(=O)c1ccc(NC(=O)Cc2cccc(NC(=O)C3CCCN(C(=O)C4CCCCC4)C3)c2)cc1 (configuration not stated)	20	27%	?	19%
COc1ccc(-c2cc(-c3ccc(OC)cc3)c(C#N)c(SC)n2)cc1	-4	4%	21µM*	23%
O=C(Cc1csc(Nc2nc(=S)[nH]c3ccccc23)n1)NCc1ccc(Cl)cc1	5	21%	16µM*	?
COCCn1c(=N)c(S(=O)(=O)c2ccc(F)cc2)cc2c(=O)n3cccc(C)c3nc21	4	0%	3.7µM*	?
CC(OC(=O)C1=COCCO1)C(=O)NC1(C#N)CCCCC1 (configuration not stated)	-14	5%	0%	-4%
Cc1ccccc1N1C(=O)c2cc(N)ccc2N/C1=C\F	·	·	-2%	-4%
COc1cc(/C=N/NC2=NC(C)(C)Cc3ccccc32)cc(OC)c1OC	16	-2%	-13%	-10%
CCc1noc(C)c1C(=O)Nc1nc2ccc(F)cc2s1	12	-4%	?	-387%
COc1cc(OC)c(OC)cc1/C=C1\CC(C)C/C(=C\c2cc(OC)c(OC)cc2OC)C1=O (configuration not stated)	11	8.9µM*	16µM*	?
CC(C)C(NC(=O)C(CC(=O)O)NC(=O)C(CCCCN)NC(=O)C(N)CCCN=C(N)N)C(=O)NC(Cc1ccc(O)cc1)C(=O)O (configuration not stated)	·	·	1%	3%
CCCCN(CC)S(=O)(=O)c1ccc(C(=O)N=c2sc3cc(NC(C)=O)ccc3n2C)cc1	11	7%	10µM*	7.3µM*
Cc1scc(C(=O)N/N=C/c2ccco2)c1C	4	-6%	-2%	-7%
CC(CCc1ccccc1)NC(=O)COC(=O)c1cc(NS(=O)(=O)c2ccc(Cl)c([N+](=O)[O-])c2)ccc1O (configuration not stated)	-14	-9%	6.5µM*	11%
COc1cc(NC(=O)c2cccc([N+](=O)[O-])c2)ccc1NC(=O)c1ccco1	-1	2%	1%	0%
